Experimental data published in the supplement of paper PMC6555819.

How the values were obtained:
Test in all cases: PBM binding z-score (relative to random genomic background probes); higher = stronger binding; sequences stand for … in GC…GCGATTGACAGCGTAGAATGAAGG
[1] = system: FXR:RXRa (NR concentration 270 nM, RXRa partner concentration 90 nM)
How it was run: (§1)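 Ligand-free nuclear receptor dimers were applied to custom Agilent 4×180K protein-binding microarrays whose double-stranded probes carried direct-repeat seeds, single-nucleotide variants, half-site ablations and random human genomic background sequences in 34-nt variable regions. Incubation lasted 1 h. Binding z-scores were computed against the random background probes from regression-normalized fluorescence.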

[2] = system: LXRa:RXRa (NR concentration 270 nM, RXRa partner concentration 90 nM)
How it was run: as §1

[3] = system: LXRa homodimer (NR concentration 270 nM)
How it was run: as §1

[4] = system: LXRb:RXRa (NR concentration 270 nM, RXRa partner concentration 90 nM)
How it was run: as §1

[5] = system: LXRb homodimer (NR concentration 270 nM)
How it was run: as §1

[6] = system: PPARa:RXRa (NR concentration 270 nM, RXRa partner concentration 90 nM)
How it was run: as §1

[7] = system: PPARg:RXRa (NR concentration 180 nM, RXRa partner concentration 90 nM)
How it was run: as §1

[8] = system: PPARg:RXRa 270nM:90nM, anti-RXR (NR concentration 270 nM, RXRa partner concentration 90 nM)
How it was run: as §1

[9] = system: PPARg:RXRa 30nM:10nM, anti-RXR (NR concentration 30 nM, RXRa partner concentration 10 nM)
How it was run: as §1

[10] = system: PPARg:RXRa 90nM:30nM, anti-RXR (NR concentration 90 nM, RXRa partner concentration 30 nM)
How it was run: as §1

[11] = system: PPARg:RXRa DBDmut IVT, anti-RXR (DBD mutation: RXRa K156A/R161A, NR concentration 270 nM, RXRa partner concentration 90 nM)
How it was run: as §1

[12] = system: PPARg:RXRa IVT, anti-PPARg (NR concentration 270 nM, RXRa partner concentration 90 nM)
How it was run: as §1

[13] = system: PPARg DBDmut:RXRa IVT, anti-PPARg (DBD mutation: PPARg1 K132A/R137A, NR concentration 270 nM, RXRa partner concentration 90 nM)
How it was run: as §1

[14] = system: PPARg DBDmut IVT, anti-PPARg (DBD mutation: PPARg1 K132A/R137A, NR concentration 270 nM)
How it was run: as §1

[15] = system: PPARg homodimer (NR concentration 180 nM)
How it was run: as §1

[16] = system: PXR:RXRa (NR concentration 270 nM, RXRa partner concentration 90 nM)
How it was run: as §1

[17] = system: PXR homodimer (NR concentration 270 nM)
How it was run: as §1

[18] = system: RARa:RXR (NR concentration 270 nM, RXRa partner concentration 90 nM)
How it was run: as §1

[19] = system: RARa homodimer (NR concentration 270 nM)
How it was run: as §1

[20] = system: RARb:RXRa (NR concentration 270 nM, RXRa partner concentration 90 nM)
How it was run: as §1

## TATTGTAGATCAATAGAGGTTAAGAAAGTGCGCT
[1]
  PBM binding z-score: 0.833
[2]
  PBM binding z-score: 3.7
[3]
  PBM binding z-score: 0.984
[4]
  PBM binding z-score: 1.79
[5]
  PBM binding z-score: 0.902
[6]
  PBM binding z-score: 1.97
[7]
  PBM binding z-score: 0.757
[8]
  PBM binding z-score: 0.86
[9]
  PBM binding z-score: 0.535
[10]
  PBM binding z-score: 0.718
[11]
  PBM binding z-score: 0.44
[12]
  PBM binding z-score: 1.78
[13]
  PBM binding z-score: 1.72
[14]
  PBM binding z-score: 1.55
[15]
  PBM binding z-score: 0.993
[16]
  PBM binding z-score: 3.04
[17]
  PBM binding z-score: 0.513
[18]
  PBM binding z-score: 1.71
[19]
  PBM binding z-score: 1.1
[20]
  PBM binding z-score: 0.903

## TAGCCTAGGTCATTAGGCCAGTATAGTACGCATC
[1]
  PBM binding z-score: 3.64
[2]
  PBM binding z-score: 2.91
[3]
  PBM binding z-score: 0.7
[4]
  PBM binding z-score: 1.88
[5]
  PBM binding z-score: 0.111
[6]
  PBM binding z-score: 3.31
[7]
  PBM binding z-score: 3.34
[8]
  PBM binding z-score: 3.34
[9]
  PBM binding z-score: 1.05
[10]
  PBM binding z-score: 2.14
[11]
  PBM binding z-score: 2.12
[12]
  PBM binding z-score: 3.88
[13]
  PBM binding z-score: 0.301
[14]
  PBM binding z-score: -0.52
[15]
  PBM binding z-score: 1.19
[16]
  PBM binding z-score: 0.87
[17]
  PBM binding z-score: -0.114
[18]
  PBM binding z-score: 1.79
[19]
  PBM binding z-score: 0.0486
[20]
  PBM binding z-score: 3.24

## TCTAGCAGGCCAGAGGGTCACTTAAGAGGTACGG
[1]
  PBM binding z-score: 1.18
[2]
  PBM binding z-score: 0.809
[3]
  PBM binding z-score: -0.547
[4]
  PBM binding z-score: 1.05
[5]
  PBM binding z-score: -1.09
[6]
  PBM binding z-score: 2.4
[7]
  PBM binding z-score: 1.58
[8]
  PBM binding z-score: 2.96
[9]
  PBM binding z-score: 2.13
[10]
  PBM binding z-score: 2.57
[11]
  PBM binding z-score: 0.598
[12]
  PBM binding z-score: 0.688
[13]
  PBM binding z-score: -0.762
[14]
  PBM binding z-score: -0.435
[15]
  PBM binding z-score: 0.442
[16]
  PBM binding z-score: 1.35
[17]
  PBM binding z-score: -0.462
[18]
  PBM binding z-score: 2.27
[19]
  PBM binding z-score: -0.441
[20]
  PBM binding z-score: 2.19

## GCTCCGAGGACAAGGTCAGAGCTTTGTCCGTAGA
[1]
  PBM binding z-score: 1.79
[2]
  PBM binding z-score: 1.33
[3]
  PBM binding z-score: -0.653
[4]
  PBM binding z-score: 1.05
[5]
  PBM binding z-score: -1.37
[6]
  PBM binding z-score: 2.23
[7]
  PBM binding z-score: 0.168
[8]
  PBM binding z-score: 1.15
[9]
  PBM binding z-score: -0.379
[10]
  PBM binding z-score: 0.299
[11]
  PBM binding z-score: 0.525
[12]
  PBM binding z-score: 0.632
[13]
  PBM binding z-score: -1.51
[14]
  PBM binding z-score: -1.01
[15]
  PBM binding z-score: 0.305
[16]
  PBM binding z-score: 1.55
[17]
  PBM binding z-score: -0.543
[18]
  PBM binding z-score: 1.76
[19]
  PBM binding z-score: -0.762
[20]
  PBM binding z-score: 3.33

## ATCTCAAGGTAAAAGTTCAGTGAATCCCGAGGAT
[1]
  PBM binding z-score: 1.18
[2]
  PBM binding z-score: 1.66
[3]
  PBM binding z-score: 1.12
[4]
  PBM binding z-score: 0.879
[5]
  PBM binding z-score: 0.539
[6]
  PBM binding z-score: 3.08
[7]
  PBM binding z-score: 3.54
[8]
  PBM binding z-score: 4.49
[9]
  PBM binding z-score: 2.83
[10]
  PBM binding z-score: 4.24
[11]
  PBM binding z-score: -0.133
[12]
  PBM binding z-score: 1.48
[13]
  PBM binding z-score: 0.958
[14]
  PBM binding z-score: 1.4
[15]
  PBM binding z-score: 0.853
[16]
  PBM binding z-score: 2.03
[17]
  PBM binding z-score: 1.43
[18]
  PBM binding z-score: 2.15
[19]
  PBM binding z-score: 0.0495
[20]
  PBM binding z-score: 2.62

## GCAAGCAGGCCATTTGGGTCACTCAATGACGGGC
[1]
  PBM binding z-score: 0.00635
[2]
  PBM binding z-score: -0.402
[3]
  PBM binding z-score: -0.429
[4]
  PBM binding z-score: -0.137
[5]
  PBM binding z-score: -0.801
[6]
  PBM binding z-score: 1.34
[7]
  PBM binding z-score: 0.661
[8]
  PBM binding z-score: 0.661
[9]
  PBM binding z-score: -0.408
[10]
  PBM binding z-score: 0.131
[11]
  PBM binding z-score: 1.67
[12]
  PBM binding z-score: 2.35
[13]
  PBM binding z-score: -0.319
[14]
  PBM binding z-score: -0.988
[15]
  PBM binding z-score: 0.0293
[16]
  PBM binding z-score: 0.422
[17]
  PBM binding z-score: 0.0274
[18]
  PBM binding z-score: 0.6
[19]
  PBM binding z-score: -0.747
[20]
  PBM binding z-score: 1.33

## TCTATTGGTTGAAGGGCAACCGACGAGTCCGTTT
[1]
  PBM binding z-score: 0.476
[2]
  PBM binding z-score: 0.767
[3]
  PBM binding z-score: 0.01
[4]
  PBM binding z-score: 0.546
[5]
  PBM binding z-score: 0.657
[6]
  PBM binding z-score: 1.23
[7]
  PBM binding z-score: 0.669
[8]
  PBM binding z-score: 2.98
[9]
  PBM binding z-score: 3.37
[10]
  PBM binding z-score: 3.23
[11]
  PBM binding z-score: 1.93
[12]
  PBM binding z-score: 0.82
[13]
  PBM binding z-score: 0.765
[14]
  PBM binding z-score: 0.266
[15]
  PBM binding z-score: 1.09
[16]
  PBM binding z-score: 0.725
[17]
  PBM binding z-score: 0.614
[18]
  PBM binding z-score: 0.74
[19]
  PBM binding z-score: 0.718
[20]
  PBM binding z-score: 1.55

## TCTAGCAGGCGAGAGGGTCACTCAAGAGGTACGG
[1]
  PBM binding z-score: 0.647
[2]
  PBM binding z-score: 0.656
[3]
  PBM binding z-score: -0.616
[4]
  PBM binding z-score: 1.05
[5]
  PBM binding z-score: -1.27
[6]
  PBM binding z-score: 2.03
[7]
  PBM binding z-score: 0.765
[8]
  PBM binding z-score: 1.64
[9]
  PBM binding z-score: 1.43
[10]
  PBM binding z-score: 1.6
[11]
  PBM binding z-score: 0.656
[12]
  PBM binding z-score: -0.139
[13]
  PBM binding z-score: -0.781
[14]
  PBM binding z-score: -0.425
[15]
  PBM binding z-score: 0.125
[16]
  PBM binding z-score: 1.47
[17]
  PBM binding z-score: -0.472
[18]
  PBM binding z-score: 2.24
[19]
  PBM binding z-score: -0.11
[20]
  PBM binding z-score: 1.81
